The source made the active and inactive calls.
Tests used:
[1] = tested on: PRMT1 (protein arginine N-methyltransferase 1); assay: small molecules binding arginine methyltransferase PRMT1 – biochemical, small-molecule microarray, 635 nm fluorescence, primary screen (AID 1088); details: higher = more signal;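 further: binding of Prmt1 protein to compounds spotted on small-molecule microarray slides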
[2] = growth effects on S. cerevisiae YJM789 – YJM789 clinical isolate, OD600, 24 h, basal, primary screen (AID 1089); details: higher = more signal, called active from +8 up or from −8 down;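 further: growth of clinical yeast isolate S. cerevisiae YJM 789 seeded 1000 cells per well; test concentration not given here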
[3] = S. pombe growth modifiers, basal conditions – strain 972, OD600, 24 h, no modulator, primary screen (AID 1090);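 further: basal condition with compound alone and no growth modifier present; test concentration not given here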; details: S. pombe 972 growth, higher = more signal, called active from +8 up or from −8 down
[4] = budding yeast growth modifiers under rapamycin – strain BY4716, OD600, 96 h, primary screen (AID 1091); further: test concentration not given here; details: S. cerevisiae BY4716 + rapamycin, higher = more signal, called active from +8 up or from −8 down
[5] = biological target: Torsin-1A-interacting protein 2 (Homo sapiens) (UniProt Q8NFQ8); assay: small molecules binding lysate-expressed LULL1 – cell lysate, human LULL1 lysate, 635/667 nm fluorescence, primary screen (AID 1092); details: small-molecule microarray, hLULL1 lysate binding, 635 nm fluorescence; higher = more signal;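 further: probe is lysate of COS7 cells overexpressing human LULL1; score merges per-feature 667 nm fluorescence with signal-to-noise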
Torsin-1A-interacting protein 2 (Homo sapiens), sequence (Q8NFQ8 whole entry, looked up): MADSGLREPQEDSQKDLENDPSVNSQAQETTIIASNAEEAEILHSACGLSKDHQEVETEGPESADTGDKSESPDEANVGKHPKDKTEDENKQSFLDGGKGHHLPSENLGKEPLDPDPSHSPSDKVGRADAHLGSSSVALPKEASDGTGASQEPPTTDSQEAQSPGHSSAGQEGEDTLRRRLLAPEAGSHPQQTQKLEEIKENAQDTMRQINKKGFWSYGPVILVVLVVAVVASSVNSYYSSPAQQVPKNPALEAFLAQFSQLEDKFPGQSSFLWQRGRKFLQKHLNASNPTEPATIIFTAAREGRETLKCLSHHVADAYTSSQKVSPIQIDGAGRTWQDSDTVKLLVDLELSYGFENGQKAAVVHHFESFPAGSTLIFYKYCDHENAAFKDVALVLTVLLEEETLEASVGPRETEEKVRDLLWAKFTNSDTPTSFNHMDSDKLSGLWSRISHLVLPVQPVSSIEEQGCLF

[6] = optical density change of DRC41 E. coli – strain DRC41, OD650, 24 h, E. coli filamentation project, primary screen (AID 1093);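 further: MC1000 strain lacking acrAB efflux and sulA so SOS filamentation is blocked; test concentration not given here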; details: E. coli DRC41 growth, higher = more signal, called active from +8 up or from −8 down
[7] = probe aLefty2 binding to arrayed compounds – biochemical, biotinylated probe, 635/667 nm fluorescence, primary screen (AID 1094); details: small-molecule microarray, higher = more signal;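 further: score merges spot fluorescence near 667 nm with spot signal-to-noise ratio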
[8] = tested on: Noggin (protein binding on small-molecule microarray); assay: small molecules binding Noggin protein – biochemical, 635/667 nm fluorescence, primary screen (AID 1095); details: 635 nm fluorescence, higher = more signal;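 further: score merges 667 nm feature fluorescence with signal to noise over triplicate slides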
[9] = biological target: Neurogenic locus notch homolog protein 3 (Homo sapiens) (UniProt Q9UM47); assay: small molecules binding NOTCH3 protein – biochemical, 635/667 nm fluorescence, primary screen (AID 1096); details: small-molecule microarray, 635 nm fluorescence, higher = more signal
Neurogenic locus notch homolog protein 3 (Homo sapiens), sequence (Q9UM47 whole entry, looked up): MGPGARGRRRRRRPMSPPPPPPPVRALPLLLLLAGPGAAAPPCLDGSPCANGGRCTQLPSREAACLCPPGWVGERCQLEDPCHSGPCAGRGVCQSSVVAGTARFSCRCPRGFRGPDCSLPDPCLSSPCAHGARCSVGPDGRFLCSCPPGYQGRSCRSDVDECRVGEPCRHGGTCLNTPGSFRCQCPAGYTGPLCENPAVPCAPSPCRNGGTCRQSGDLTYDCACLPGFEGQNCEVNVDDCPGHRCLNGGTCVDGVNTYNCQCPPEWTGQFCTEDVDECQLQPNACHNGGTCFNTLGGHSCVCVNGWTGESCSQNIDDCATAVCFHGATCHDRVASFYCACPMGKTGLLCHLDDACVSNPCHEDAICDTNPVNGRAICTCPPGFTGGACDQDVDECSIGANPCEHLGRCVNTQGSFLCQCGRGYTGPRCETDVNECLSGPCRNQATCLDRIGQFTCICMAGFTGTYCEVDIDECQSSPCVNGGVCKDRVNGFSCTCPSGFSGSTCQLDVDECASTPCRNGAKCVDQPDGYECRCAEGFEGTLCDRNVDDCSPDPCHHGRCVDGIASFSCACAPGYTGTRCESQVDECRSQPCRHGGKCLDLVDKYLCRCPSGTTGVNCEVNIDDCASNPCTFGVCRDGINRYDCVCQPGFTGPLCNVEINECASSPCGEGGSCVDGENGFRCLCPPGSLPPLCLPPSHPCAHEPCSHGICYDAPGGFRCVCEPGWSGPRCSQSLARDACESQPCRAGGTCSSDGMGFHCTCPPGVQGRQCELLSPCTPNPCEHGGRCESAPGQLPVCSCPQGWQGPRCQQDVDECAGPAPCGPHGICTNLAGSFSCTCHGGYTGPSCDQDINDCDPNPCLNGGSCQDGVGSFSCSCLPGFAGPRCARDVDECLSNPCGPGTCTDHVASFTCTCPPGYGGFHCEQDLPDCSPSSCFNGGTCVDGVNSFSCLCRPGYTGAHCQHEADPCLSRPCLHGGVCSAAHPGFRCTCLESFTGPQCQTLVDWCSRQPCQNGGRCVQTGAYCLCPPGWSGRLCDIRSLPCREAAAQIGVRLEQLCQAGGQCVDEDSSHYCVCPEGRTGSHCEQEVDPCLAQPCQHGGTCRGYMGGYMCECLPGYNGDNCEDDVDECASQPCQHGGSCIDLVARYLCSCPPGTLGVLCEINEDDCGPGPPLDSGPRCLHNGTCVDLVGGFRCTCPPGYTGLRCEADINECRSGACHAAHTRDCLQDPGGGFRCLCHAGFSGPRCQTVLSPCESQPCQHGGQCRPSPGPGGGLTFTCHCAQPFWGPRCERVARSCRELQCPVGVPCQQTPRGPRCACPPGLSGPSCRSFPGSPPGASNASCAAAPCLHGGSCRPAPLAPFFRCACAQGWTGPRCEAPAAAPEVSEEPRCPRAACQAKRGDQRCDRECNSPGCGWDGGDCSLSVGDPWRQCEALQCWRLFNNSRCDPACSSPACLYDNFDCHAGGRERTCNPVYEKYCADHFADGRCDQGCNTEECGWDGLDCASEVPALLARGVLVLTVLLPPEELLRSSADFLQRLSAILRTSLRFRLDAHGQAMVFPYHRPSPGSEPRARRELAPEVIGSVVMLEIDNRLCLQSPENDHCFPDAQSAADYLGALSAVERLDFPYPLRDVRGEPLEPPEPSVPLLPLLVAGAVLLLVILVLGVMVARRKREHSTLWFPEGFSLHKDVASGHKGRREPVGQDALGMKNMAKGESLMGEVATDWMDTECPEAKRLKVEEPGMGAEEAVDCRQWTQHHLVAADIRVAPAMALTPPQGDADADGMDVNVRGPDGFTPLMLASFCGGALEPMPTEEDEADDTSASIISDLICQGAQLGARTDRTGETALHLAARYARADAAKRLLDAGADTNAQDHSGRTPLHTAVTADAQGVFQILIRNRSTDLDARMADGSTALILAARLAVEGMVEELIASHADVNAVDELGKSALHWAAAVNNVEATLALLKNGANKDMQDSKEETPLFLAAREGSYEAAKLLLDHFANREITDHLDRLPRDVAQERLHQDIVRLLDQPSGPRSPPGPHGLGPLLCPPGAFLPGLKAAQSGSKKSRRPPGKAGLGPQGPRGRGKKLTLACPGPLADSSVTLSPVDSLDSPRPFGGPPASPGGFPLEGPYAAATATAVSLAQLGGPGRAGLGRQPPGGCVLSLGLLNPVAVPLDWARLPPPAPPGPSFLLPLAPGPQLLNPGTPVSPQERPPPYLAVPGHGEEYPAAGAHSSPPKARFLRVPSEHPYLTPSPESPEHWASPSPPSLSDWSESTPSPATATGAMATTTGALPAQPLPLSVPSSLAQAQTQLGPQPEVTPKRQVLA

[10] = probe aEGFR binding to arrayed compounds – biochemical, biotinylated probe, 635/667 nm fluorescence, primary screen (AID 1097); details: small-molecule microarray, higher = more signal;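 further: probe is a biotinylated anti-EGFR antibody binding compounds printed on slides; score combines fluorescence near 667 nm and signal to noise of each spot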
[11] = tested on: Plasmodium falciparum Sir2 (PF13_0152, Sir2A); assay: Plasmodium falciparum Sir2A binding compounds – biochemical, small-molecule microarray, 635 nm fluorescence, primary screen (AID 1098); details: fluorescence 635 nm, higher = more signal;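 further: score merges spot fluorescence intensity with its signal-to-noise ratio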
[12] = probe aDKK1 binding to arrayed compounds – biochemical, biotinylated probe, 635/667 nm fluorescence, primary screen (AID 1099); details: small-molecule microarray, higher = more signal;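 further: score merges 667nm spot fluorescence with signal to noise across triplicate slides; reference of the scale not given here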
[13] = probe aCHRDL2 binding to arrayed compounds – biochemical, biotinylated probe, 635/667 nm fluorescence, primary screen (AID 1100); details: small-molecule microarray, higher = more signal
[14] = change in splice reporter luminescence, either direction, cell-based, HEK293, spliceosome inhibition project, primary screen (AID 1101); details: HEK293 splicing luciferase reporter, 24 h, higher = more signal, called active from +8 up or from −8 down;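 further: HEK293 cells carrying a splicing-competent luciferase reporter gene; test concentration not given here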
[15] = biological target: Fibroblast growth factor 10 (Homo sapiens) (UniProt O15520); assay: compounds binding fibroblast growth factor 10 – biochemical, small-molecule microarray, 635 nm fluorescence, primary screen (AID 1102); details: FGF10 binding, fluorescence 635 nm, higher = more signal
Fibroblast growth factor 10 (Homo sapiens), sequence (O15520 whole entry, looked up): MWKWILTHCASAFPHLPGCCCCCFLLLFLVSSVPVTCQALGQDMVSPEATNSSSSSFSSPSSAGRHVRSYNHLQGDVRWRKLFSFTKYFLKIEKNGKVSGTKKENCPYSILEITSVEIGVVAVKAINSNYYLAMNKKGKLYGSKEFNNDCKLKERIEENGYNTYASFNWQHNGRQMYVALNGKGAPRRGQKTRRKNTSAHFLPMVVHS

[16] = tested on: glycogen synthase kinase-3 (GSK3A per assay name; protocol says GSK3B); assay: compounds binding glycogen synthase kinase-3 – biochemical, small-molecule microarray, 635 nm fluorescence, GSK3A, primary screen (AID 1103); details: fluorescence 635 nm, higher = more signal; further: the record names both GSK3A and GSK3B
[17] = biological target: Epidermal growth factor receptor (Homo sapiens) (UniProt P00533); assay: compounds binding epidermal growth factor receptor – biochemical, small-molecule microarray, 635 nm fluorescence, primary screen (AID 1104); details: EGFR binding, higher = more signal;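 further: score merges 667 nm emission intensity with spot signal to noise over triplicate slides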
Epidermal growth factor receptor (Homo sapiens), sequence (P00533 whole entry, looked up): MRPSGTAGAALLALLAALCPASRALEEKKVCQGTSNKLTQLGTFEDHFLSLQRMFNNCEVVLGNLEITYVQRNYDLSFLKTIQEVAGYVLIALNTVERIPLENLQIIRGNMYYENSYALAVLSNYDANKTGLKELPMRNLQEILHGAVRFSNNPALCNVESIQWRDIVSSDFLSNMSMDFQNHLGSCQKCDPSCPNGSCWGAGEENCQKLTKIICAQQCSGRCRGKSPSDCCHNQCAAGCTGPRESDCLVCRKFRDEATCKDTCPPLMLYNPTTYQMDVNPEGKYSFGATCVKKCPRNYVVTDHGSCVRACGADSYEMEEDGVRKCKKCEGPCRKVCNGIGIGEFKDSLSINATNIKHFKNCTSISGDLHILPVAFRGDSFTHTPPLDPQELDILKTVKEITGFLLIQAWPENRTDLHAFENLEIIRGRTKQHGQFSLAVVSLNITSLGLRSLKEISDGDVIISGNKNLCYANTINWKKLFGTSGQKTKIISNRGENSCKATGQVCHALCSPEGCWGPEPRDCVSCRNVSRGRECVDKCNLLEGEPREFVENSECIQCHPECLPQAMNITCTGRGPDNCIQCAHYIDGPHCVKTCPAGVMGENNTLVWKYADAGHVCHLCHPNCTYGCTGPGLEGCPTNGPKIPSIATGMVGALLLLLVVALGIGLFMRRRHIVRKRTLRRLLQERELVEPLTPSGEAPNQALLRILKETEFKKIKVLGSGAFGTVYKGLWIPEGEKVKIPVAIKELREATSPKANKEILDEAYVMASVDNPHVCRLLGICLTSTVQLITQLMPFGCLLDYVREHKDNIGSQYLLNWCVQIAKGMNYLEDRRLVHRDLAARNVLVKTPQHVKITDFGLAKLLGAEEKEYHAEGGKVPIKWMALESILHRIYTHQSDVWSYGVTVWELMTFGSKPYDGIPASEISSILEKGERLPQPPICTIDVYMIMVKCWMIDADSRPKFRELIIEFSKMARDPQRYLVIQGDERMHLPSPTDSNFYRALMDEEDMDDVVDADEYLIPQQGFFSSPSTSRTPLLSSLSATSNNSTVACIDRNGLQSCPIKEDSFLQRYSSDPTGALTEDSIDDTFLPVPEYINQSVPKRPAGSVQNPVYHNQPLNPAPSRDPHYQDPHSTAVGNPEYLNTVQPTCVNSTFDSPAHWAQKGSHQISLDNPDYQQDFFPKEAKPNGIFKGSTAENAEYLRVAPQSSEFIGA

[18] = biological target: Follistatin-related protein 3 (Homo sapiens) (UniProt O95633); assay: compounds binding follistatin-related protein 3 – biochemical, small-molecule microarray, 635 nm fluorescence, primary screen (AID 1105); details: FSTL3 binding, higher = more signal;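 further: score merges emission near 667 nm and signal to noise per printed spot across three slides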
Follistatin-related protein 3 (Homo sapiens), sequence (O95633 whole entry, looked up): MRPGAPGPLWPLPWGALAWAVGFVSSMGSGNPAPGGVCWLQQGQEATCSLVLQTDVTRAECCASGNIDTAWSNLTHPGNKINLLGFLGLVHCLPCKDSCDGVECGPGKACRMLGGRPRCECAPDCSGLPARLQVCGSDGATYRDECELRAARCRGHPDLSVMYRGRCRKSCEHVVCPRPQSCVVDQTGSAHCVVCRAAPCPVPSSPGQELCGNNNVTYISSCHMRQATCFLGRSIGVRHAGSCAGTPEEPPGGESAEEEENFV

[19] = biological target: Dickkopf-related protein 1 (Homo sapiens) (UniProt O94907); assay: small molecules binding DKK1 protein – biochemical, small-molecule microarray, 635 nm fluorescence scan, primary screen (AID 1106); details: higher = more signal;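 further: score merges emission near 667 nm with signal to noise over three replicate slides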
Dickkopf-related protein 1 (Homo sapiens), sequence (O94907 whole entry, looked up): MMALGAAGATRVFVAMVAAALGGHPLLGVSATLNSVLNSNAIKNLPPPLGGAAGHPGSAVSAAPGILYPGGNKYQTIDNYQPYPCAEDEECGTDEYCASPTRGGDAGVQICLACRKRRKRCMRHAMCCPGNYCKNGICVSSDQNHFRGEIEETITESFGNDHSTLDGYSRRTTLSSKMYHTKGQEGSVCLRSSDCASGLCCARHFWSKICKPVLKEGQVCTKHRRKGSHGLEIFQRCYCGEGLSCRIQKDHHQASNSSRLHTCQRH

[20] = tested on: Inhibin beta A chain (activin A); assay: small molecules binding activin A – biochemical, small-molecule microarray, 635 nm fluorescence scan, primary screen (AID 1107); details: INHBA, higher = more signal;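 further: mouse activin A protein probed at 4.33 µg/mL on printed slides; score merges bound-protein fluorescence near 667 nm with spot signal-to-noise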

SMILES | composite z-score [1] | z-score [2] | z-score [3] | z-score [4] | composite z-score [5] | z-score [6] | composite z-score [7] | composite z-score [8] | composite z-score [9] | composite z-score [10] | composite z-score [11] | composite z-score [12] | composite z-score [13] | z-score [14] | composite z-score [15] | composite z-score [16] | composite z-score [17] | composite z-score [18] | composite z-score [19] | composite z-score [20]
COc1ccc(-c2cc3c(c(Cc4ccccc4)n2)[Si](C(C)C)(C(C)C)OC3)cn1 | -0.738 | 1.64 (inactive) | -0.27 (inactive) | 1.41 (inactive) | -0.655 | -1.41 (inactive) | -0.115 | -0.154 | -0.459 | -0.16 | 0.409 | 0.0847 | -0.386 | -0.267 (inactive) | -0.156 | -0.949 | 0.343 | -0.139 | 0.085 | 0.256
CN(C)C(=O)[C@]1(Cc2ccccc2)N=C(c2ccc(OCCCO)cc2)O[C@@H]1c1ccccc1N=[N+]=[N-] | 1.56 | -0.305 (inactive) | -0.655 (inactive) | 1.06 (inactive) | 2.84 | 0.841 (inactive) | 0.141 | 1.35 | 1.12 | 0.438 | 0.684 | 0.74 | 1.05 | -0.968 (inactive) | 1.5 | 1.3 | 0.382 | 0.817 | 0.173 | 1.25
CC(=CC1CCCCC1)[C@@H](NC(=O)c1cccnc1)c1ccc(-c2ccccc2)cc1 | -0.0028 | 1.36 (inactive) | 0.92 (inactive) | 2.06 (inactive) | 1.16 | -2.18 (inactive) | -0.0042 | -0.18 | 0.298 | -0.222 | -0.178 | -0.0066 | 0.849 | 0.772 (inactive) | -0.599 | -1.11 | -0.419 | -0.195 | -0.44 | 0.679
C=CCC(OC(C)=O)[C@@H]1[C@@H](N(Cc2ccc(-c3ccccc3)cc2)C(=O)Cc2ccc(F)cc2)c2cc(OCCCO)ccc2N1C(=O)c1ccc2ccccc2c1 (stereo not given in full) | 0.688 | 0.245 (inactive) | 0.135 (inactive) | 0.14 (inactive) | 0.437 | 0.0919 (inactive) | 0.0002 | 0.289 | 0.147 | -0.109 | -0.352 | -0.0183 | 0.345 | -0.519 (inactive) | 0.0036 | 0.0557 | 0.0144 | 0.268 | -0.4 | 1.18
O=C1NC(=O)C2C1C=CC(C(O)c1ccc(-c3ccccc3)s1)N2Nc1ccc(Cl)cc1Cl (stereo not given) | 0.193 | -0.863 (inactive) | -1.76 (inactive) | 1.58 (inactive) | 3.07 | -1.25 (inactive) | 0.214 | 0.23 | 0.983 | -0.106 | 1.02 | -0.214 | 0.956 | 0.624 (inactive) | 0.227 | 0.508 | 0.112 | 0.992 | -0.729 | 0.959
CCCCCCc1nc(-c2ccc(-c3ccc(Cl)c(Cl)c3)o2)c(C)c2c1[Si](C(C)C)(C(C)C)OC2 | 0.337 | -0.972 (inactive) | -3.62 (inactive) | 0.0962 (inactive) | 0.703 | -0.0336 (inactive) | -0.259 | -0.123 | -0.243 | -0.233 | -0.0921 | -0.233 | -0.102 | -1.62 (inactive) | -0.57 | -0.555 | -0.648 | -0.374 | -0.446 | 0.375
COC(=O)[C@@]1(Cc2ccc(F)cc2)[C@H]2c3cc(C(=O)N(C)C)n(Cc4cc(C)n(C)n4)c3C[C@H]2CN1C(=O)c1ccccc1 | 1.02 | 0.619 (inactive) | 0.456 (inactive) | -0.109 (inactive) | 3.09 | -0.38 (inactive) | 0.629 | -0.421 | 1.01 | 0.14 | 1.16 | 1.2 | 1.19 | -1.99 (inactive) | 1.17 | 0.716 | -0.0733 | 0.386 | 0.0455 | 0.609
C=CC[C@]1(C(=O)N2CCOCC2)N=C(c2ccc(OCCCO)cc2)O[C@H]1c1ccccc1N=[N+]=[N-] | 1.54 | -0.0233 (inactive) | -1.22 (inactive) | 0.206 (inactive) | 3.45 | 0.734 (inactive) | 0.405 | 0.752 | 1.11 | -0.0406 | 0.945 | 0.779 | 1.17 | -1.23 (inactive) | 0.95 | 1.29 | 0.23 | 0.673 | -0.201 | 1.09
C=C(CCCC)/C(=C/C[C@@H](OC(C)=O)c1ccccc1OCCO)c1cc(C(=O)OC)ccc1OC | 0.252 | 1.03 (inactive) | 0.404 (inactive) | -0.358 (inactive) | 0.615 | 0.531 (inactive) | -0.12 | 0.0643 | -0.218 | -0.185 | 0.175 | -0.211 | -0.271 | -0.5 (inactive) | -0.104 | 0.098 | -0.657 | -0.458 | -0.149 | 0.864
COC(=O)C(CC#Cc1ccc2c(c1)[C@]1(C(=O)N2)[C@H](c2ccc(O)cc2)N2[C@H](c3ccccc3)[C@H](c3ccccc3)OC(=O)[C@H]2[C@@H]1C(=O)N1CCN(c2ncccn2)CC1)C(=O)OC | 1.55 | 1.07 (inactive) | 0.516 (inactive) | 1.93 (inactive) | 3.21 | 0.248 (inactive) | 0.107 | 0.24 | 0.975 | 0.0167 | 1.69 | 0.534 | 0.508 | -0.84 (inactive) | 0.621 | 1.03 | 0.116 | 0.655 | 0.0879 | 0.126

From PubChem BioAssay
